Shown is part of a subset that was picked to be rich in hits.
Methyltransferases: Primary Screen for Target Class Profiling of Small Molecule Inhibitors of Methyltransferases; purified enzyme, MTase-Glo SAH luminescence; active compounds read low; calls only at 40 µM; hit rate 3.9% among 25,000; AID 1745853, 2022; call rule not given here
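Each enzyme was reacted with SAM and its substrate, with compounds tested once at 40 uM; SAH formed was read by MTase-Glo luminescence.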
* marks the source's active call; other numbers are inactive results; i = inactive; + = active, no number. % is scaled to controls: 0 for no effect and ±100 for the full control effect.

SMILES	Methyltransferases
CN1CCN(CCN2C(=O)c3ccc(-c4ccco4)n3CC2(C)C(=O)NC2CCCC2)CC1 (centres undefined)	i
CN1CCN(Cc2ccc(NC(=O)Nc3ccc(Oc4cc(NC(=O)C5CC5)ncn4)cc3)cc2C(F)(F)F)CC1	+
Cc1ccccc1NC(=O)CSc1nnc2n(Cc3ccccc3)c(=O)c3ccccc3n12	i
Cc1ccc(CN2CC[C@H](c3nc4ccc(C)cc4[nH]3)C2)cc1	i
O=C(NC1CCCCC1)C1c2cccn2-c2sc3c(c2C(=O)N1c1ccc(Cl)cc1)CCCC3 (centres undefined)	i
COc1ccc(CCC(=O)N2CCCC(n3cc(-c4nc(-c5ccccc5)no4)nn3)C2)cc1 (centres undefined)	i
NCC(CNc1nc(Nc2cccc(NC(=O)N3CCCC3)c2)ncc1I)C(=O)c1cccs1 (centres undefined)	+
COCCCNC(=O)CCc1nnc2n(Cc3ccccc3Cl)c(=O)c3ccccc3n12	i
CCc1ccc(S(=O)(=O)c2nnn3c2nc(NC2CCCC2)c2ccccc23)cc1	i
O=C(c1ccc(Cl)cc1)N1CCN(c2ccnc3cc(Cl)ccc23)CC1	+
CCc1c(Cl)c(O)c(Cl)c(O)c1C(=O)O[C@H]1[C@H](O)[C@H](OC)[C@H](OC/C2=C\C=C\C[C@H](O)/C(C)=C\[C@H](CC)[C@@H](O[C@@H]3OC(C)(C)[C@@H](OC(=O)C(C)C)[C@H](O)[C@@H]3O)/C(C)=C/C(C)=C/C[C@@H]([C@@H](C)O)OC2=O)O[C@@H]1C	+
COc1cccc(N2C(=O)NC(=NC3CCCC3)C23CCN(Cc2ccccc2)C3)c1 (centres undefined)	i
CCOC(=O)c1cc2n(n1)CC(C)(C(=O)NCc1ccc(F)cc1)N(CCc1ccc(Cl)cc1)C2=O (centres undefined)	i
COc1cc(Cl)c(NS(=O)(=O)c2ccc3c(c2)NC(=O)CC(=O)N3)c(OC)c1	i
COc1ccc(OC)c(CCN2C(=O)c3cc4ccccc4n3CC2(C)C(=O)NCc2ccccc2)c1 (centres undefined)	i
CC1(C)CC[C@]2(C(=O)OC3OC(CO)C(O)C(O)C3O)CC[C@]3(C)C(=CCC4[C@@]5(C)C[C@@H](O)[C@H](OC6OC(C(=O)O)C(O)C(O)C6O)C(C)(C)C5CC[C@]43C)[C@@H]2C1 (some centres undefined)	i
Cc1cccc(CNC(=O)C2CC(c3ccc(F)c(C)c3)CN(C(=O)c3ccccc3)C2)c1 (centres undefined)	i
C=C(C)C(O)COc1ccc(CC(=O)O)cc1 (centres undefined)	i
Cc1ccc(CN2C(=O)c3cc4oc(C)cc4n3CC2(C)C(=O)NC2CCCCC2)cc1 (centres undefined)	i
O=c1c(-c2ccc(O)cc2)coc2cc(O)cc(O)c12	i
CCc1cc2c(cc3n2CC(C)(C(=O)NC2CCCCC2)N(CCN(C)C2CCCCC2)C3=O)s1 (centres undefined)	i
O=C1CN(Cc2ccc(-c3ccccc3)cc2)CCN1c1ccc(Cl)nn1	i
CCc1ccc(NC(=O)CSc2nnc3[nH]c(=O)c(Cc4ccc(C)cc4)nn23)cc1	i
CC(C)Cn1c(=O)c2cc(F)ccc2n2c(SCC(=O)Nc3ccccc3F)nnc12	i
COC[C@@H]1OC[C@@]2(C)C3CC[C@@H](O)[C@@H](CC(=O)N4CCCCC4)[C@]3(C)CC[C@H]2O1 (some centres undefined)	i
SMILES	Methyltransferases
CN1C(=O)c2cc(C(=O)NCc3ccccc3F)nn2CC1(C)C(=O)NCc1ccccc1 (centres undefined)	i
CC1(C(=O)NC2CCCC2)Cn2c(cc3sccc32)C(=O)N1Cc1cccc(F)c1 (centres undefined)	i
O=C(NCc1ccc2c(c1)OCO2)c1n[nH]nc1Nc1ccc(Cl)cc1	i
Cn1nnc(-c2ccc(-c3ccc(N4C[C@H](COP(=O)(O)O)OC4=O)cc3F)cn2)n1	i
CC(C)c1cc2n(n1)CC(C)(C(=O)NC1CCCCCC1)N(c1cccc(Cl)c1)C2=O (centres undefined)	i
C=CCN1CCN(C(=O)[C@@]23CCCC[C@H]2N(CCC(C)C)C(=O)CC3)CC1	i
COc1ccc(OC)c(CCNC(=O)CCc2nnc3n(Cc4ccc(F)cc4)c(=O)c4ccccc4n23)c1	i
O=C(CCc1nnc2n(Cc3ccc(F)cc3)c(=O)c3ccccc3n12)N1CCC(N2CCCCC2)CC1	+
COc1ccccc1CN1C(=O)c2nc3ccccc3n2CC1(C)C(=O)NC1CCCC1 (centres undefined)	i
CC1=C(C(=O)OCc2ccccc2)C(c2ccc(-c3ccccc3)cc2)NC(=O)N1CCCCCC(=O)O (centres undefined)	+
CN(Cc1cnn(C)c1)C(=O)c1csc2nc(-c3cccc(C(F)(F)F)c3)cn12	i
COc1ccc(-c2nn(-c3ccccc3C)cc2CN2C[C@@H](C)O[C@@H](C)C2)cc1F	i
CCCC1c2ccc(C)n2CCN1C(=O)Nc1ccc(Br)c(C)c1 (centres undefined)	i
O=C(CSc1ccncc1)N1CCN2C(=O)N(Cc3ccccc3)C(=O)[C@H]2C1	i
COc1cc(C(=O)NCCCn2ccnn2)ccc1OC1CCN(C(C)=O)CC1	i
CC1CCC2(C(=O)OC3OC(CO)C(O)C(O)C3O)CCC3(C)C(=CCC4C5(C)CC(O)C(O)C(C)(C(=O)O)C5CCC43C)C2C1(C)O (centres undefined)	i
COc1cccc2c1OCC(NS(=O)(=O)c1ccc(Cl)cc1)C2 (centres undefined)	i
CSc1ccc(CCNC(=O)CCCn2ccc3cc(S(=O)(=O)N4CCCC4)ccc32)cc1	i
C=CC(=O)Nc1cccc(Oc2nc(Nc3ccc(N4CCN(C)CC4)cc3)ncc2Cl)c1	+
Fc1cccc(-c2nnn3c2nc(NCCc2ccccc2)c2ccccc23)c1	+
C=C(C)C(=O)OC1CC2(C)OC(=CC2=O)C(=C)CC2OC(=O)C(=C)C12 (centres undefined)	i
O=C(c1cc(O)c(O)c([N+](=O)[O-])c1)c1ccccc1F	+
CC1(C)CN(C(=O)c2ccc(Oc3ccccc3)o2)CC1(C)O (centres undefined)	i
O=C(O)Cc1ccc(O)c(O)c1	+
O=c1c2ccccc2n2c(=O)n(Cc3cccc(F)c3)nc2n1Cc1ccc(F)cc1	i
SMILES	Methyltransferases
O=C(NCCc1ccc(Cl)cc1)c1ccc2c(=O)[nH]c3c(C(=O)NC4CCCC4)sc(=S)n3c2c1	+
CC(C)Nc1nc(Nc2ccccc2)nc(-c2ccccc2)n1	i
COc1cccc(-c2ccc(C(=O)NCCNC(=O)c3ccccc3OC)cc2)c1	i
O=C(CCc1nnc2n(Cc3ccc(F)cc3)c(=O)c3ccccc3n12)NCCc1ccccc1	i
CC1CCC(NC(=O)C2(C)Cn3c(nc4ccccc43)C(=O)N2Cc2ccc3c(c2)OCO3)CC1 (centres undefined)	i
Cc1nc([C@](C)(O)CO)sc1-c1cnc(N)c(O[C@H](C)c2cc(F)ccc2-n2nccn2)c1	+
CS(=O)(=O)N1CCC(C2CCN(Cc3ccc4c(c3)CCO4)C2)CC1 (centres undefined)	i
CN(C)CCC=C1c2ccccc2CCc2ccccc21	+
OC[C@H]1O[C@@H](OC[C@H]2O[C@@H](OCc3ccccc3)[C@H](O)[C@@H](O)[C@@H]2O)[C@H](O)[C@@H](O)[C@@H]1O	i
CC1=CC(=O)C2(OC3OC(C)C(O)C(OC(=O)/C=C/c4ccccc4)C3O)C=COC(OC3OC(CO)C(O)C(O)C3O)C12 (centres undefined)	+
COc1ccc(-c2cc3n(n2)CC(C)(C(=O)NCc2ccccc2OC)N(Cc2ccccc2F)C3=O)cc1 (centres undefined)	i
C/C=C(/C)C(=O)O[C@H]1C=C(CO)C(=O)[C@H](OC(=O)/C(C)=C/CO)[C@H]1C(C)C	+
COc1ccc(C(=O)Nc2ccc3c(c2)CN(CCc2ccccc2)C(=O)C(C)O3)cc1OC (centres undefined)	i
C/C=C/C=C/C(O)=C1\C(O)=C(C)C(=O)[C@@]2(C)OC(=O)[C@@](C)(NC(=O)/C=C/C(=O)O)[C@@H]12	i
COc1ccc2cc1Nc1ccc(cc1)C[C@H](NCc1ccc(C)o1)C(=O)N(C)[C@H](C(=O)NCCC(C)C)C2	i

Assay outcomes: PubChem, National Center for Advancing Translational Sciences (NCATS)
